Bioassay records: PubChem, National Center for Advancing Translational Sciences (NCATS)
Sampled rows, rich in hits. Any-hit rate of the full collection: about 0.29%.
GALC G270D act = enhancers of human galactocerebrosidase G270D mutant activity in cells; P54803; 145M-Twi-hGALC-G270D cells (Twitcher mouse brain line with human GALC G270D), HMU-beta-Gal fluorescence, 48 h; Potency, µM (series often up to 57.5 µM), actives largely listed as activators; hit rate 0.1% among 45,000; AID 1159614; further: potency means the concentration at half of the fitted maximal effect; 0% is about no effect; nearly all actives have a fitted effect of over 65% in size
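Live 145M-Twi cells (Twitcher mouse brain-derived, GALC-null) stably expressing human GALC-G270D, with a wild-type GALC line, were compound-treated. Residual GALC activity was then read as fluorescence from 0.1 mM final HMU-β-gal at pH 5.2; higher signal means activation.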
GALK inh = inhibitors of human galactokinase (GALK). recombinant GALK, Kinase-Glo ATP luminescence, 1 h. Potency, µM (highest dose often 57.5 µM), without a hit: at the top dose activity, negative = inhibition, usual class: inhibitors. 44,000 tested, under 10 active;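 further: plate controls were full GALK reaction for no effect and reaction lacking GALK for full effect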
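Reactions with and without enzyme served as controls. GALK at 5 nM phosphorylates 100 uM galactose using 35 uM ATP (HEPES pH 8.0, Mg2+) for 1 h at RT, with luminescence read 10 min after adding Kinase-Glo Plus.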
B2AR arrestin ag = ADRB2 beta-arrestin recruitment. HTLA Tango cells, beta-arrestin recruitment, luciferase luminescence, 18 h. 44,000 tested, under 10 active. Potency, µM (highest dose often 46.1 µM), usual class: activators;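 further: potency means the concentration at half of the fitted maximal effect; 0% = DMSO and full agonism = EC100 isoproterenol or metaproterenol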
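Receptor–beta-arrestin recruitment read by tTA-responsive luciferase: compound titrations (up to 46 µM) incubated 18 h with Tango cells, then luminescent substrate 15 min at room temperature. Concentration-response fits classified by r2, efficacy and activity.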
FH mod = Identification of activators of human fumarate hydratase by quantitative high-throughput screening | Fumarate hydratase, mitochondrial (Homo sapiens), P07954 | FH coupled MDH/diaphorase resazurin fluorescence, 15 min | Potency, µM (highest dose often 79.9 µM), inactives show at the top dose activity change, negative = inhibition, hits mostly inhibitors | hit rate 0.22% among 54,000; further: potency means the concentration at half of the fitted maximal effect; on the % scale 0 is the no-effect control and ±100 the full control effect; the screen sought activators but most active calls are inhibition curves; nearly all actives have a fitted effect of over 45% in size
TSG101-PTAP inh = TSG101-PTAP interaction inhibition, HIV-1 budding | Q99816 | Fluorescence polarization, FITC-PTAP peptide/Tsg101, 20 min | Potency, µM (doses to about 115 µM), most hits filed as inhibitors | 44,000 tested, under 10 active | AID 1347069; further: potency means the concentration at half of the fitted maximal effect; 0% is about no effect
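Fluorescence polarization binding of Tsg101 binding domain (10 uM final) to FITC-labeled PTAP-motif peptide (50 nM final) in HEPES pH 7.5/NaCl/Tween 20/EDTA/TCEP buffer; 20 min at r.t. Actives by curve class, <25 µM, efficacy <60% inhibition.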
Numbers without * were called inactive; i = inactive; ? = inconclusive; nt = no result shown; [ ] = remark or other dose. The call rests on the fitted dose curve; in most records, active means well fitted curve in the direction sought with a large enough effect; inconclusive means small, poorly fitted or top-dose-only effect, or another doubt; inactive means no such curve, though single readings can be large; an effect the other way counts as inactive or inconclusive.

SMILES	GALC G270D act	GALK inh	B2AR arrestin ag	FH mod	TSG101-PTAP inh
CC(C)(C)OC(=O)c1ncn2c1C(C)(C)Nc1ccccc1-2	nt	nt	nt	2%	nt
CN1CCc2cccc3c2C1Cc1ccc(O)c(O)c1-3 (stereo not given)	nt	nt	nt	14µM*	nt
CC(O)C(C)n1ncn(-c2ccc(N3CCN(c4ccc(OCC5COC(Cn6cncn6)(c6ccc(Cl)cc6Cl)O5)cc4)CC3)cc2)c1=O (stereo not given)	nt	nt	nt	-13%	nt
O=C(NCc1nc2ccccc2c(=O)n1-c1ccc(F)cc1)Nc1ccc(Cl)c(C(F)(F)F)c1	nt	nt	nt	-15%	nt
COc1ccc(OC)c(NC(=O)CSc2n[nH]c(-c3ccccc3Cl)n2)c1	i	3%	i	7.9µM*	i
CCn1cc2nc(SCc3cccc(C(F)(F)F)c3)n(Cc3ccc(Cl)cc3)c(=O)c2n1	i	0%	i	?	i
Cc1ccc(NC(=O)Nc2cn(CC(C)C)c(=O)c3ccccc23)cc1N(C)C	i	1%	i	5%	i
C/C=C/C=C/C(=O)OC1CC/C=C/C(O)C(O)C(CCC)OC1=O (stereo not given)	nt	nt	nt	8%[53.3 µM]	nt
CCN(CC)S(=O)(=O)c1ccc2c(c1)c(=O)c(C(=O)N(C)Cc1ccccc1)cn2C	25µM*	6%	i	-2%	i
O=S(=O)(Nc1cc(F)ccc1F)c1ccc2[nH]c3c(c2c1)CCCCC3	i	-2%	i	?	i
CCOC(=O)C1CCN(c2cc3c(cc2NC(=O)c2ccc(Cl)cc2)n(C)c(=O)n3C)CC1	i	-1%	i	20µM*	i
Cc1ccc2nc(-c3ccc(NC(=O)C(F)(F)F)cc3)sc2c1	14µM*	1%	i	3%	i
C=CC(=O)Nc1cccc(C)c1Nc1ncc2cc(-c3c(Cl)c(OC)cc(OC)c3Cl)ccc2n1	nt	nt	nt	-23%	nt
COC(=O)CC(C)(O)CC(=O)OCc1ccc(O[C@@H]2O[C@H](CO)[C@@H](O)[C@H](O)[C@H]2O)cc1 (stereo not given in full)	nt	nt	nt	-1%[53.3 µM]	nt
